# Reference: PubChem BioAssay (NCI)
# This is part of a sample that, as a whole, favours compounds with a hit. Of some 79,000 tested, about 15% had one in any assay. Values without a mark were called inactive. Calls of active or inactive are those of the source. No stated cut-off is given here; in the data, active means growth inhibition above about 70%; inactive means the rest.
# Legend:
# [1] = NCI Yeast Anticancer Drug Screen. Data for the rad50 strain (AID 155);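 further: 0% = growth of vehicle-only cultures of the same strain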; conditions: S. cerevisiae rad50 strain growth inhibition; at 50.0 µM; stronger effect = higher value
# Procedure, shortened: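 A DNA repair-deficient yeast mutant serves as the test organism; compound-induced growth inhibition is calculated against vehicle-treated cells.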
# [2] = NCI Yeast Anticancer Drug Screen. Data for the mec2-1 strain (AID 157); conditions: S. cerevisiae mec2-1 strain, at 50.0 µM, stronger effect = higher value
# Procedure, shortened: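 Vehicle-treated cultures served as reference for growth inhibition of compound-exposed mec2-1 yeast.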
# [3] = NCI Yeast Anticancer Drug Screen. Data for the sgs1 mgt1 strain (AID 161);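 further: 0% = growth of cultures given vehicle only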; conditions: S. cerevisiae sgs1 mgt1 strain, at 50.0 µM, stronger effect = higher value
# Procedure, shortened: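 Test agents were incubated with a DNA-repair-mutant yeast strain. Growth was then read and compared against vehicle-treated controls.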
# [4] = NCI Yeast Anticancer Drug Screen. Data for the cln2 rad14 strain (AID 165);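 further: 0% = growth equal to vehicle treated cultures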; conditions: S. cerevisiae cln2 rad14 strain, at 50.0 µM, stronger effect = higher value
# Procedure, shortened: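 Each compound was tested on cln2 rad14 yeast. Inhibition of growth was calculated against vehicle-exposed controls.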
# [5] = NCI Yeast Anticancer Drug Screen. Data for the bub3 strain (AID 167); conditions: S. cerevisiae bub3 mutant strain, at 50.0 µM, stronger effect = higher value
# Procedure, shortened: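 Inhibition values come from growth of compound-treated mutant yeast normalised to vehicle-treated controls.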
# [6] = NCI Yeast Anticancer Drug Screen. Data for the mlh1 rad18 strain (AID 175); conditions: S. cerevisiae mlh1 rad18 strain growth inhibition; at 50.0 µM; stronger effect = higher value
# Procedure, shortened: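 Vehicle-treated cultures served as the reference for growth inhibition in a yeast strain carrying DNA damage repair alterations exposed to each compound.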
Structure (SMILES),growth inhibition [1],growth inhibition [2],growth inhibition [3],growth inhibition [4],growth inhibition [5],growth inhibition [6]
CC1=C(Br)C(=O)C(C(C)C)=CC1=O,-38.2%,-20.6%,-6.75%,-4.9%,3.5%,0.9%
O=C1CC(c2ccccc2)=NN1c1ccccc1,-8.3%,-25.4%,-5.55%,9.5%,-23.8%,18.6%
O=[N+]([O-])c1ccc(SC2OC(CO)C(O)C(O)C2O)c([N+](=O)[O-])c1 (configuration not stated),2.05%,29.4%,3.95%,-14.2%,-5.35%,20.8%
CCCCCCCCCC(=O)N/N=C/c1ccccc1O,-4.3%,12.7%,19.2%,-19.1%,19.9%,13.8%
C/C(=C1\C(=O)Nc2ccccc21)c1cccnc1,-8.2%,-9.25%,-9.5%,11.3%,-10.4%,-7.55%
O=C(/C=C/C=C/c1ccc2c(c1)OCO2)N1CCCCC1,-1.5%,-26.4%,12.1%,-22.6%,5.45%,-22.7%
COP(=O)(CC(=O)C1OC(C)(C)OC1C(O)COCc1ccccc1)OC (configuration not stated),-21.3%,22.9%,22.9%,14.3%,14.6%,5.85%
CCCCc1nc(C)oc1C(C)C,-31.2%,-15.8%,-8.05%,-5.45%,-23.9%,-8.2%
CCC(C)(N)C(=O)O (configuration not stated),10%,13.3%,5.1%,2.6%,18.2%,4.05%
O=C1CC2(CC(=O)N1CCc1c[nH]c3ccccc13)OCCO2,-1.35%,9.05%,10.1%,-0.5%,20.6%,-6.15%
Cc1cc(C)cc(C(C)C)c1,-15.4%,-4.35%,-22.9%,5.95%,-11.6%,-6.95%
CNc1ccc(O)cc1,3.6%,6.9%,5.75%,-24.4%,-0.05%,15.4%
C/C(=N\NC(=O)c1ccncc1)c1ccc(Cl)cc1Cl,5.85%,7.15%,0.55%,1.95%,4.65%,8.5%
CC1=CC=CC(C)(C)C(=O)C1=O,-31.4%,-13.2%,-12.8%,-18.9%,-21.5%,-15.4%
CC(N)C(C)(C)O (configuration not stated),-2.1%,-13.7%,1.7%,-12.8%,6.2%,0.05%
[N-]=[N+]=Nc1ccnc2c(C(F)(F)F)cccc12,-19.9%,-18.1%,-8%,-60.2%,-14.3%,-2.45%
COc1ccc(CCN/C=C(\C)C(=O)c2ccc(F)cc2)cc1OC,11.2%,-4.6%,-13.6%,-29.2%,-13.9%,-4.5%
ClCC1CCN(Cc2ccccc2)CC1,-4.5%,13.9%,6.7%,-17.4%,-10.5%,6.9%
N#CNc1nc(N)cc(=O)[nH]1,-4.65%,-23.6%,-2.45%,3%,-27.1%,11.2%
O=C1CS(=O)(=O)c2ccccc21,-11.4%,1.5%,1.5%,-13.3%,-8.8%,22.2%
CCN1C(=O)C(=O)C(CC)(CC)C1=O,-8.4%,-1.75%,-7%,-8.25%,0.85%,-13.6%

Structure (SMILES),growth inhibition [1],growth inhibition [2],growth inhibition [3],growth inhibition [4],growth inhibition [5],growth inhibition [6]
O=NN(CCCl)C(=O)NC1CCC(CC(=O)O)CC1 (configuration not stated),19.1%,6.1%,-9.25%,-8.7%,2.9%,-6.85%
N=C(N)N1CCc2ccccc2C1,-5.55%,7.3%,-2%,-3.35%,-28.9%,2.65%
O=C(O)NC(c1ccccc1)C(NC(=O)c1ccccc1)c1ccccc1 (configuration not stated),-0.45%,-4.1%,5.75%,7.15%,-7.35%,31.4%
O=C(OCc1ccccc1)c1ccccc1,18.9%,3.05%,10.8%,-13.3%,28.1%,51.9%
CC(=O)n1[nH]c(=O)n(-c2ccc(Cl)cc2)c1=O,-36.5%,-37.2%,-30.1%,2.1%,-22.2%,-73%
CC(C)CC(O)CC(C)C,1.25%,-25.1%,-0.75%,28.4%,-15.3%,19.8%
O=C(CC(=O)Nc1ccccc1)NNC(c1cc(N=Nc2ccc(Br)cc2)ccc1O)P(O)O (configuration not stated),-4.65%,6.25%,-10.4%,-3.2%,-14%,-38%
CCc1cc2c(O)c(c1)Cc1cc(CC)cc(c1O)Cc1cc(CC)cc(c1O)Cc1cc(CC)cc(c1O)Cc1cc(CC)cc(c1O)Cc1cc(CC)cc(c1O)Cc1cc(CC)cc(c1O)C2,6.55%,27.2%,19.8%,6.5%,6.9%,17.3%
Nc1ccc(C(=O)NN2C(=O)C(Cl)C2c2ccc(O)cc2)cc1 (configuration not stated),-1.75%,-1.45%,-17.2%,-3.05%,4.8%,-25.6%
COc1ccc(/C=N/Nc2nc(C)c3c(n2)Nc2ccccc2NC3=O)cc1,-15.2%,10.2%,3.55%,-1.95%,-1.45%,-19.8%
CN(C)C(=O)C1CCC(CC2CCCCC2)CC1 (configuration not stated),99.1% (active),99.2% (active),99% (active),96.3% (active),98.3% (active),80.9% (active)
COc1ccc(C(O)C(O)(c2ccccc2)c2ccc(OC)cc2)cc1 (configuration not stated),-6.05%,-4.1%,-6.3%,-19.1%,19.9%,-11.6%
COC(=O)/C(=N\O)C(C(=O)C=C(C)C)C(=O)C(=O)Nc1ccccc1C (configuration not stated),-5.8%,-21.6%,-8.35%,7.4%,-14.1%,-18.1%
N/C([S-])=N/N=c1\c(O)c(O)\c1=N/N=C(/N)[S-].[Cu+2],-8.6%,-6.6%,-7%,-2.7%,-10.3%,-12.7%
CCOC(=O)c1ccncc1,23.6%,-0.95%,21.7%,-4.4%,-1.5%,6.4%
CC(=O)c1ccc(Cl)c(-n2cccc2)c1,4.2%,-12.1%,13%,17.6%,17.8%,-0.45%
CC1CN(C(=O)C2CCCN(CCc3ccccc3)C2)CC(C)O1 (configuration not stated),25.4%,2.65%,52.7%,14.8%,2%,22.7%
COC(=O)C(CCCCNC(=O)OCc1ccccc1)NC(=O)c1ccc(N(C)C=O)cc1 (configuration not stated),14.6%,19.7%,-1.7%,26.6%,3.45%,14.8%
[CH3][Ge]([CH3])([CH3])/[C](=[C](\c1ccccc1)[Ge]([CH3])([CH3])[CH3])c1ccccc1,39.6%,-3.5%,10%,9.6%,-1.5%,9.65%
CCCOC(=O)CC(=O)OCC,6%,17.2%,-4.95%,-11.8%,-7.15%,-17.4%
N=C(N)c1ccc(NC(=O)c2ccc(C(=O)Nc3ccc(C(=N)N)cc3)c(N)c2)cc1,9.9%,18.1%,-7.6%,-7.85%,-1.95%,-7.3%
